In all, about 310,000 compounds went through this assay and about 14,000 (4.5%) showed an effect of 50% or more. Effects have a minus sign here. Many of the other results were omitted from the sample, so strong results are more common in it than they were.
Target: human ether-à-go-go-related gene (hERG) potassium channel (human, UniProt Q12809)
Assay: primary screen, population patch clamp on CHO cells stably expressing hERG; higher = less effect of the substance
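Note: peak tail current of the secondary pulse compared with the same well before compound.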

Sequence of human ether-à-go-go-related gene (hERG) potassium channel (Q12809 whole entry, looked up): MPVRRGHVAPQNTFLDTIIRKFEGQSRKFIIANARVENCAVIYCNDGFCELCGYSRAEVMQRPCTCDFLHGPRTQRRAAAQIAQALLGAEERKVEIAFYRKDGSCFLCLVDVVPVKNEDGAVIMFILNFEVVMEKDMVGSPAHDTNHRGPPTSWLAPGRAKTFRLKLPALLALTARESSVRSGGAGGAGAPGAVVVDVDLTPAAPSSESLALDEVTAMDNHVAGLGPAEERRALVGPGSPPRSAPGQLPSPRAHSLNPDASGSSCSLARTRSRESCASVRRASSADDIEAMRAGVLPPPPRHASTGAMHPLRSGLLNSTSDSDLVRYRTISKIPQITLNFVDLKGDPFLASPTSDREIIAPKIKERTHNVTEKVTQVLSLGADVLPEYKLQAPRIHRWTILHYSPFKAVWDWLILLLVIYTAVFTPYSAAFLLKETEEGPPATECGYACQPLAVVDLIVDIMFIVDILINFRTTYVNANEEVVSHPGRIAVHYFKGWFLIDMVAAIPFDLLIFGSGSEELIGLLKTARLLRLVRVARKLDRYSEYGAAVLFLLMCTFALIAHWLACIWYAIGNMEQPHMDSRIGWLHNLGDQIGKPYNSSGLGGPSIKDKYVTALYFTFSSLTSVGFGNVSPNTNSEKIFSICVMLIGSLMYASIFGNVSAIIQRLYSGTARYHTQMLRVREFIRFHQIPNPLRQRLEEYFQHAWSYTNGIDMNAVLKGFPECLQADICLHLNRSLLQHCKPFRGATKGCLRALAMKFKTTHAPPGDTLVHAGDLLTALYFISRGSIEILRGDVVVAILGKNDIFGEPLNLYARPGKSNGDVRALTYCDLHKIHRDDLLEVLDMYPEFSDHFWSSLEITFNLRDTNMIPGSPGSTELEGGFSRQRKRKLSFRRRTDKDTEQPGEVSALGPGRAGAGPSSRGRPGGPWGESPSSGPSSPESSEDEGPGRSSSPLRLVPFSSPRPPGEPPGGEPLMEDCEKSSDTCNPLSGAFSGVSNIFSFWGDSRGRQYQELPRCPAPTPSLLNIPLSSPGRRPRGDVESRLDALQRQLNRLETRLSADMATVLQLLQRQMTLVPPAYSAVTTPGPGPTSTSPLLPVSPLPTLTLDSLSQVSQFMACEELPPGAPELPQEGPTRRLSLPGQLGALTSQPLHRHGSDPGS

Row | SMILES | hERG current change (%, negative = inhibition) at 10uM
1 | O=C(COC(=O)c1ccc(Br)o1)Nc1ncc([N+](=O)[O-])s1 | 10.6%
2 | COC(=O)c1ccc2c(=O)n(-c3ccccc3)c(SCN3C(=O)c4ccccc4C3=O)nc2c1 | 11%
3 | Cc1noc(C)c1CCC(=O)NC1CCCN(Cc2ccc(CC(C)C)cc2)C1 (centres unmarked) | -66.8%
4 | CCOC(=O)C1(Cc2cccc(F)c2)CCN(Cc2ccon2)CC1 | 3.48%
5 | C=CCN=C1N[C@@H](c2ccccc2)C(C(=O)OC)=C(C)N1CC | 1.27%
6 | CCOC(=O)c1nn(-c2ccccc2)c(=O)cc1OCC(=O)Nc1cc(C)ccc1OC | -44%
7 | CN(Cc1cnn(C)c1)C(=O)c1ccc(OC2CCN(CCc3ccccc3)CC2)cc1 | -42.9%
8 | Cc1ccc(C(=O)N(CN2CCCC2=O)c2ccccc2)cc1 | -1.3%
9 | Cc1ccc(-c2cc(C(=O)Nc3c(C)n(C)n(-c4ccccc4)c3=O)no2)cc1 | -25.3%
10 | Cc1ccc(S(=O)(=O)Nc2c(NC3CCCCC3)c3ccccc3oc2=O)c(C)c1 | -19.6%
11 | Cc1cccc2cc(CN(Cc3ccccc3)C(=S)NCCCN(C)C)c(=O)[nH]c12 | -38%
12 | COc1ccc(/C=C/C2=CCN(C)CC2)cc1.Cl | -19.7%
13 | Cc1cc(NC(=O)Cn2nnc(-c3ccccc3N)n2)no1 | 11.8%
14 | Cc1cc(NC(=O)CSc2nc(C3CCCCC3)nc3ccccc23)no1 | 18.9%
15 | Cc1ccccc1NC(=O)NC1CCCCCCC1 | 8.64%
16 | Cn1c(SCC(=O)Nc2ccc3nc(SCC(=O)NC4CC4)sc3c2)nnc1-c1ccccc1 | -5.5%
17 | COCCNc1c2c(c(C#N)c3nc4ccccc4n13)CCCC2 | -44.1%
18 | Cc1sc2ncnc(Sc3nnnn3-c3ccc(Cl)cc3)c2c1C | 11.2%
19 | CCN1CCN(C(=O)c2ccc(COc3ccc(Cl)cc3)o2)CC1 | -52.5%
20 | Cc1ccc(NC(=O)c2sc3nc(C)nc(N4CCN(c5ccccn5)CC4)c3c2C)c(C)c1 | -40.1%
21 | CC(C)CNS(=O)(=O)c1ccc(OCC(=O)NCC2CCCO2)c(Cl)c1 (centres unmarked) | -4.3%
22 | COc1ccc(N2CCN(Cc3nc4cc(Cl)ccc4c(=O)[nH]3)CC2)cc1 | 13.4%

Row | SMILES | hERG current change (%, negative = inhibition) at 10uM
23 | Cc1ccc2sc(N(CCCN(C)C)C(=O)c3ccc(Br)s3)nc2c1C.Cl | -71.7%
24 | Cc1ccc(S(=O)(=O)N2CCCOC2CNC(=O)C(=O)NCc2ccc3c(c2)OCO3)cc1 (centres unmarked) | -13.4%
25 | CCCC(C(=O)O)n1c(O)c(C=C2N=c3ccccc3=N2)sc1=S (centres unmarked) | 6.16%
26 | O=C(CSc1nc(-c2ccccc2)cc(=O)[nH]1)N1CCOCC1 | 5.84%
27 | CN(C)C(CNC(C(=O)Nc1ccc([N+](=O)[O-])cc1Br)c1ccccc1)c1ccccc1 (centres unmarked) | -66.5%
28 | Cc1ccc(C(=O)NCCN2CCOCC2)c(Cl)c1 | 5.79%
29 | CCN(CC)S(=O)(=O)c1cc(OC)c(C)cc1C | -5.58%
30 | CN(C/C=C/c1ccccc1[N+](=O)[O-])Cc1ccccc1 | -46%
31 | CN(C)S(=O)(=O)Oc1ccsc1C(=O)Nc1ccc(Cl)cc1 | -33.7%
32 | CC(=O)c1c(N2CCN(c3ccc(F)cc3)CC2)nc(=S)n(-c2ccccc2)c1C | -75%
33 | CN(C)CCCN(C(=O)CCc1ccccc1)c1nc2ccc(Cl)cc2s1.Cl | -24.4%
34 | CCOC(=O)C1(CCOc2ccccc2)CCN(Cc2cccc(OC)c2)CC1 | -76.1%
35 | COCCN=C1N[C@@H](c2cccc(C(F)(F)F)c2)C(C(=O)OC)=C(C)N1Cc1ccccc1 | -11.9%
36 | CC(C)(C)c1ccccc1NC(=O)CN1C(=O)NC2(CCCC2)C1=O | 1.01%
37 | c1nc(NC2CCCCC2)c2[nH]cnc2n1 | -3.86%
38 | CC(C)(C)C1CCC(OCC(O)CN2CCN(c3ccccc3)CC2)CC1.Cl (centres unmarked) | 1.42%
39 | Cc1cccc2cc(CN(CCN3CCCC3)C(=O)NC3CCCCC3)c(=O)[nH]c12 | -57%
40 | O=C(CSc1nc2ccccc2c(=O)n1CC1CCCO1)Nc1ccccc1 (centres unmarked) | -14.1%
41 | CC1CCN(C(=O)C2CCN(c3nnc(-n4cccc4)s3)CC2)CC1 | -12.1%
42 | Cc1ccc2nc(-c3cccnc3)cc(C(=O)N3CCN(c4ccc([N+](=O)[O-])cc4)CC3)c2c1 | -68.2%
43 | CC[N+](CC)(CC(=O)Nc1c(C)cccc1C)Cc1ccccc1.O=C([O-])c1ccccc1 | 14.7%
44 | CCn1nc(C)c(CNC(=O)Nc2ccccc2C(=O)OC)c1C | 13.5%

Row | SMILES | hERG current change (%, negative = inhibition) at 10uM
45 | Cn1c2c(c(=O)n(C)c1=O)C(c1cccc([N+](=O)[O-])c1)Nc1ccccc1O2 (centres unmarked) | -12.3%
46 | CCNC(=O)c1ccccc1NC(=O)c1cccc(S(=O)(=O)N2CCOCC2)c1 | -71.5%
47 | Cc1cccnc1NC(=O)Nc1cccs1 | 12.4%
48 | Cc1ccc2c(c1)c1c(n2C)C(C(N)=O)CCC1 (centres unmarked) | -19.5%
49 | O=C(O)c1cc(-c2ccccc2)n(-c2ccc(Cl)cc2Cl)n1 | 21.5%
50 | CN1CCN(CCCNC(=O)c2cc3c(=O)oc4ccccc4c3s2)CC1 | -14.2%
51 | Cc1cccc(NC(=O)CSc2nc3ccccc3c3nc(CCc4c(C)n[nH]c4C)nn23)c1 | -9.44%
52 | Cc1nn(Cc2ccccc2)c(C)c1C(=O)N1CCN(CC(=O)Nc2ccc(F)cc2)CC1 | -62.6%
53 | CCOc1ccc2nc(C)cc(Nc3ccc4c(c3)OCCO4)c2c1.Cl | -72.4%
54 | COc1cc2c(cc1OC)CN(c1ccc([N+](=O)[O-])cc1C#N)CC2 | -50%
55 | O=C(NC1=NCCS1)C1CCN(S(=O)(=O)c2ccccc2C(F)(F)F)CC1 | 6.92%
56 | OC(COC(c1ccccc1)c1ccccc1)CN1CCc2ccccc2C1 (centres unmarked) | -76.9%
57 | CCOC(=O)c1c(NC(=O)CN2CCCCC2)sc2c1CCN(C(=O)OCC)C2 | -10.9%
58 | Cn1c(=O)c2c(ncn2CC(=O)N2CCN(c3ccc(F)cc3)CC2)n(C)c1=O | -23.4%
59 | CC(C)(C)n1nc2c(c1NC(=O)COc1ccc(Cl)cc1)CS(=O)(=O)C2 | -46.5%
60 | O=C(NC1CCCC1)C(c1ccncc1)N(C(=O)c1csnn1)c1ccc(Cl)cc1 (centres unmarked) | -10.4%
61 | Cc1nn(S(=O)(=O)N2CCOCC2)c(C)c1Br | -0.162%
62 | CCn1cc(CN2CCC(n3nccc3NC(=O)c3ccc(OC)cc3)CC2)cn1 | -4.16%
63 | CCCCCCOC(=O)C(C#N)c1nc2ccccc2nc1N1CCOCC1 (centres unmarked) | 1.23%
64 | COc1ccc(CNC(=O)CCc2nnc3ccc(N4CCC5(CC4)OCCO5)nn23)cc1 | 15.1%
65 | c1ccc(CN(Cc2ccccc2)c2ncnc3c2nnn3Cc2ccccc2)cc1 | 7.63%
66 | N#Cc1cc([N+](=O)[O-])ccc1NC(=O)CSc1n[nH]c(=O)n1C1CC1 | 1.42%

Row | SMILES | hERG current change (%, negative = inhibition) at 10uM
67 | CCOC(=O)N1CCN(c2ncnc3scc(-c4ccccc4)c23)CC1 | -32.6%
68 | Cc1ccc(NC2CCCN(C(=O)c3cnc4ccccn4c3=O)C2)cc1C (centres unmarked) | -3.33%
69 | Cc1ccc(CSCC(=O)NCCCN2CCOCC2)cc1 | 11.4%
70 | COc1ccc(CN2C3CCCC2CC(NC(=O)Nc2cccc(C)c2)C3)cc1 (centres unmarked) | -75.3%
71 | Cc1nn2c(COc3ccc(NC(=O)c4ccccc4)cc3)nnc2c2ccccc12 | 4.38%
72 | COc1cc(NC(=O)CSc2nnc3c(C)cc4c(C)ccc(C)c4n23)c(C(=O)O)cc1OC | 27.1%
73 | CC(C(N)=O)N1CC(c2ccccc2)CC1=O (centres unmarked) | -4.86%
74 | CCOC(=O)C(C(=O)OCC)C1CCS(=O)(=O)C1 (centres unmarked) | 14.4%
75 | O=C(O)c1cccc(N(CCO)CCO)c1 | -1.13%
76 | Cc1ccc(NC(=O)C(C)N2CCOCC2)c(C(=O)c2ccccc2)c1 (centres unmarked) | -26.9%
77 | CN(C)CCNc1nc2c(c(=O)[nH]c(=O)n2C)n1CC(O)COc1ccc(Cl)cc1Cl (centres unmarked) | -55%
78 | CCn1c(O)c(C=Nc2ccccc2)sc1=O | 13.9%
79 | O=C(CCl)Oc1ccc2occ(C(=O)c3cccs3)c2c1 | 0.872%
80 | COc1ccc2c(c1)[nH]c1c(=O)n(CC3CCCO3)cnc12 (centres unmarked) | 11.1%
81 | CCn1c(N2CCN(C(=O)C34CC5CC(CC(C5)C3)C4)CC2)nc2ccccc21 | -37.9%
82 | O=C(N/N=C\c1cn[nH]c1-c1ccccc1)c1cccnc1 | -1.27%
83 | COc1ccc(Cl)cc1NC(=O)C(C)Sc1nncn1C (centres unmarked) | 0.256%
84 | CCOc1ccccc1CNCCc1ccc2c(c1)OCO2.Cl | -32.8%
85 | CCC(=O)N1CCC2(CC1)Oc1ccc(Cl)cc1C(=O)C21CC(c2cccnc2)=NO1 (centres unmarked) | -15.1%
86 | Cn1c(-c2ccccc2)cnc1SCc1nc2ccccc2c(=O)[nH]1 | -59.9%

Reference: PMC4336329 (PLoS ONE, 2015)
